Shown are actives, neighbours in structure and some others; about 4.1% of the full set was active somewhere.
BoNT A protease – inhibitors of Botulinum neurotoxin A light chain protease; multiplex microsphere protease substrate cleavage, flow cytometry; inhibition, % at 10 µM; 360,000 compounds, 0.17% hits; AID 588499; also: plate controls were buffer without enzyme for full effect and enzyme alone for no effect
Autofluor counter – counter-screen for toxin protease inhibitors: compound fluorescence; fluorescence intensity (no concentration beside the values); 360,000 compounds, 3.1% hits; compound autofluorescence counterscreen, microsphere flow cytometry; active compounds read high; in the data active = fluorescence intensity above about 16000; inconclusive = no clear call, values can overlap the other calls
VHR inh abs – blocks human VHR1 dual specificity phosphatase; inhibition, % at 13.3 µM; 290,000 compounds, 0.52% hits; recombinant VHR phosphatase, pNPP absorbance; P51452; in the data active = inhibition above about 50%
MazF activator – MazEF (E. coli) toxin RNase activation. 350,000 compounds, 0.32% hits. AID 504720. activation, % at 20 µM. FAM/BHQ RNA-DNA oligo cleavage fluorescence, 5 h. P0AE70; in the data active = activation above about 50%
BoNT F protease – blocks Botulinum neurotoxin F light chain protease; Multiplex microsphere protease cleavage assay, flow cytometry; AID 588497; 360,000 compounds, 0.22% hits; inhibition, % at 10 µM; in the data active = inhibition above about 35%, passing the limit was not always enough; inconclusive = no clear call, values can overlap the other calls; also: plate controls were buffer without enzyme for full effect and enzyme alone for no effect
Anthrax LF prot – blocks Bacillus anthracis lethal factor protease; 360,000 compounds, 0.12% hits; inhibition, % at 10 µM; AID 588501; multiplex microsphere protease cleavage assay, LF; also: plate controls were buffer without enzyme for full effect and enzyme alone for no effect
Target sequence (P15917 whole entry, looked up): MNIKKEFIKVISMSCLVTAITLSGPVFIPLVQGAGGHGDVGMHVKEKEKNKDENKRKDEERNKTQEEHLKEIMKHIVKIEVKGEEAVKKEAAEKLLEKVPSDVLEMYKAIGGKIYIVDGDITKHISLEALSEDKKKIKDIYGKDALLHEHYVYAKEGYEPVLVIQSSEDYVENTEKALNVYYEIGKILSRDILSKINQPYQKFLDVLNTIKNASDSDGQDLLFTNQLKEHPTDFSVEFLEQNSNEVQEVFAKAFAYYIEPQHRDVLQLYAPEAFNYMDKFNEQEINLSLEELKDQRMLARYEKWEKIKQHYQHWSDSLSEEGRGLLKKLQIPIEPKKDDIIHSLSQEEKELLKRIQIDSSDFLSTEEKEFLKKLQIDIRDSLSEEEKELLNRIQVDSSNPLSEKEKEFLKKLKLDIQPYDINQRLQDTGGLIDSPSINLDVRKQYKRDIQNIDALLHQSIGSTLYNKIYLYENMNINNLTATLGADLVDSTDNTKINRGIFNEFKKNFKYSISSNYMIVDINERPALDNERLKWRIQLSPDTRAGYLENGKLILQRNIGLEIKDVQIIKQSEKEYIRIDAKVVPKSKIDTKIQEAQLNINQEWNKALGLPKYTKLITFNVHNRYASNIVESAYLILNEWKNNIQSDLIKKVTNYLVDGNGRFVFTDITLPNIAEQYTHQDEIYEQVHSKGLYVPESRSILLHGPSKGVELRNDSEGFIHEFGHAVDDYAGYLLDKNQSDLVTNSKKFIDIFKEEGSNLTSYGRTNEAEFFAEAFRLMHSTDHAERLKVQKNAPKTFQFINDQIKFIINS
Active calls of the source: *; ? = inconclusive; nt = no result given. Rule as the data show it, unless noted: active = inhibition above about 30%; inconclusive = no clear call, values can overlap the other calls; inactive = below that.

SMILES	BoNT A protease	Autofluor counter	VHR inh abs	MazF activator	BoNT F protease	Anthrax LF prot
O=C(NC(C(=O)O)c1ccccc1)c1ccccc1 (configuration not stated)	0	4003	24	10	-5	-11
Fc1ccc(Oc2cnc3ccccc3n2)cc1	0	2246	-3	2	0	2
O=[N+]([O-])c1ccc(N2CCN(C(=S)Nc3cccc(F)c3)CC2)cc1	1	2645	50*	4	0	2
C/C(=N\NS(=O)(=O)c1ccc(C)c([N+](=O)[O-])c1)c1cc2ccccc2o1	-1	16518*	39	-5	-5	-4
O=C(N/N=C/c1ccc(Sc2nc3ccccc3s2)c([N+](=O)[O-])c1)c1ccccn1	-2	7345	40	101*	-9	0
COc1cc(OC)cc(C(=O)NC(=S)NCCc2ccccc2)c1	3	22614*	14	-2	3	0
COc1ccc(-n2c(O)c(C(C)=NCCCn3ccnc3)c(=O)[nH]c2=O)cc1	-2	17270*	46	-3	-6	1
O=C(c1ccncc1)N1CCN(C(=O)c2ccncc2)CC1	-1	22332*	7	-1	-3	-5
Cc1c(C(=O)N2CCC3(CC2)OCCO3)oc2ccccc12	4	18025*	-10	-2	6	5
Cc1c(C(=O)NC2CC2)oc2ccc(S(=O)(=O)N3CCCCCC3)cc12	-1	9015	15	12	-10	-5
Nc1nonc1-n1nnc(C(=O)N/N=C/c2ccc(Cl)cc2Cl)c1CN1CCCC1	-1	3493	26	-15	-18	-3
CCOc1cc(N(CC)CC)ccc1/C=C(/C#N)c1nc2ccccc2[nH]1	-4	12266	5	132*	42*	0
Cn1cc(S(=O)(=O)N2CCN(c3ccccc3F)CC2)c(=O)n(C)c1=O	-1	6276	53*	6	-11	-2
Cc1ccccc1C(=O)Nc1ccc(S(=O)(=O)Nc2onc(C)c2C)cc1	-1	3722	5	3	-3	-6
COc1ccc2nc(SCC(=O)Nc3ccc(S(=O)(=O)N4CCCC4)cc3)c(C#N)cc2c1	2	10582	-1	10	-2	2
Cc1cc(/C=C2\C(=O)NC(=O)N(c3cccc(Br)c3)C2=O)c(C)n1C	0	2594	-4	230*	-2	0
O=C(COC(=O)c1cccs1)Nc1nc(-c2ccccc2)cs1	1	7439	26	-10	-2	9
COc1ccc(Cc2nnc(NC(=O)c3ccc(OC(C)=O)cc3)s2)cc1OC	4	3108	-13	-15	35*	2
CCN(C)C1CN(Cc2cn(Cc3ccc(F)cc3)nn2)S(=O)(=O)C1 (configuration not stated)	-1	5724	nt	nt	-9	-4
COc1ccc(C(=O)Nn2cnnc2)c(OC)c1	1	21828*	20	-1	0	0
CCn1cc(C(=O)NCc2ccco2)c(=O)c2cc(S(=O)(=O)N3CCC(C)CC3)ccc21	2	20447*	-1	-5	0	-11
CCCN1CCC(NC(=O)Cc2ccc(C)cc2)CC1	0	3867	22	2	-6	-10
O=C(Nc1nnc(-c2ccc(Cl)cc2)o1)Nc1ccccc1F	0	3850	19	-1	2	-9
CCc1cc(C(=O)OC)c(NC(=O)CCC(=O)O)s1	1	21823*	14	-2	0	1
Clc1ccc(OCc2nnc(SCc3nnc(-c4ccccc4)o3)o2)c(Cl)c1	-2	17010*	-7	-7	-4	0
SMILES	BoNT A protease	Autofluor counter	VHR inh abs	MazF activator	BoNT F protease	Anthrax LF prot
COc1ccc(N2CCN(Cc3nc4c(c(=O)n(C)c(=O)n4C)n3CC(C)=O)CC2)cc1	-2	20509*	21	7	-2	-2
O=c1cc(-c2ccccc2)c2c([nH]1)CCCC2	5	19679*	34	0	7	-8
CCc1c(C)n2nc(C)cc2[nH]c1=O	2	22318*	18	-12	1	-3
Cc1ccc(C)c(N=Cc2c(O)c3ccccc3oc2=O)c1	nt	nt	39	11	nt	nt
CC1Oc2ccccc2N(CC(=O)N2CCCCC2)C1=O (configuration not stated)	2	3603	34	-9	3	1
C=CCn1c(CNC(=O)c2ccco2)nnc1SCC(=O)Nc1cccc(Br)c1	-2	24230*	34	5	-2	0
O=C(C1CSC2(c3ccc(F)cc3)CCC(=O)N12)N1CCCCCC1 (configuration not stated)	5	20230*	4	2	6	-13
Cc1cc(Nc2ccc(Cl)cc2)nc(N)n1	1	21661*	20	3	0	-4
COC(=O)CSc1nc2cc(C)ccc2cc1C#N	1	4193	8	260*	10	-4
Cc1ccc(-c2nnn(CC(=O)N(CC3CCCO3)C(C(=O)NC3CCCC3)c3ccc(O)cc3)n2)o1 (configuration not stated)	0	3214	16	-1	0	4
CC(Sc1nnnn1C)C(=O)Nc1nc(-c2ccc(F)c(F)c2)cs1 (configuration not stated)	-4	9559	nt	9	-10	2
O=C(c1cc(Cl)cc(Cl)c1)N1CCOCC1	1	20304*	11	-3	2	0
O=C(O)C1C2C=CC(C2)C1C(=O)Nc1cccc(F)c1 (configuration not stated)	-1	22384*	5	3	-4	-1
O=C(Nc1ccc(Cl)cc1)c1ccc2nsnc2c1	-1	4349	8	-4	-8	0
Cc1ccc2nc(C3CCCCC3)[nH]c2c1	-7	5341	-10	-6	?	-8
C[C@H](O)[C@@H]1C(=O)N2CCc3ccc(N4CCN(C)CC4)cc3[C@@H]2C[C@@H]1N(C)C(=O)c1cccnc1	0	2937	nt	7	-1	-2
CCc1nc2ccc(C(=O)NCCCn3ccnc3)cn2c1N(C)CCC(C)C	0	3891	nt	nt	-7	0
Cc1ccc(C)c(NC(=O)Cn2ccn(-c3ccc4c(c3)OCO4)c(=O)c2=O)c1	6	4206	nt	1	8	2
CN1CCN(C(=O)c2cc3ccccc3[nH]2)CC1	-2	3966	-16	-15	-9	5
CC(C)CCn1c(=O)c(C(=O)Nc2ccccc2S(N)(=O)=O)c(O)c2ccccc21	-2	22781*	6	2	-5	-3
COc1ccc(N2Cc3ccccc3C2=O)cc1	-3	4399	18	7	?	-20
CCc1ccc(N(C(=O)CNC(=O)c2ccco2)C(C(=O)NCC2CCCO2)c2ccccc2)cc1 (configuration not stated)	0	2060	22	13	-3	1

Bioassay records deposited in PubChem BioAssay by several laboratories.
